# Measured values: PubChem BioAssay (NCATS)
# Records with an inconclusive call do not appear. Values without a mark were called inactive. The source made the active and inactive calls. Calls follow the shape of the dose curve; as a rule, active = well fitted inhibition curve with a large enough effect; inconclusive = small, poorly fitted or top-dose-only effect; inactive = flat fitted curve, though single readings scatter.
# Experiments:
# CRL-7250 = normal cell line; assay: Cytotoxic Profiling of Annotated Libraries Using Quantitative High-Throughput Screening (AID 1296008); conditions: Five cell lines viability, CellTiter-Glo ATP luminescence, 48-72 h; max response: active compounds read low; also: nearly all actives have a fitted effect of over 60% in size
# Procedure, shortened: (§1)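 Cells exposed to compounds for 48 or 72 hr at 37 degrees Celsius. Viability read as ATP-coupled luminescence with CellTiter-Glo after 10 min at room temperature.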
# HEK293 = assay: as above; conditions: Five cell lines viability, CellTiter-Glo ATP luminescence, 48-72 h; max response: active compounds read low
# Procedure, shortened: as §1
# % is scaled to controls: 0 for no effect and ±100 for the full control effect; potency is read from the fitted curve at half-maximal effect.
compound,measurement,setting,value
C=C[C@H]1C(O[C@@H]2O[C@H](CO)[C@@H](O)[C@H](O)[C@H]2O)OC=C2C(=O)N3CCc4c([nH]c5ccccc45)C3CC21 (stereo not given in full),outcome,CRL-7250,inactive
same,outcome,HEK293,inactive
COC(=O)C12CCC(C)C(C)C1C1=CCC3C4(C)CCC(OC(C)=O)C(C)(C)C4CCC3(C)C1(C)CC2 (stereo not given),max response,CRL-7250,-3.42%
same,max response,HEK293,0.571%
C=C1OC2CC(C(=O)O)C=CC2NC1=O (stereo not given),max response,CRL-7250,-1.3%
same,max response,HEK293,3.15%
C=C1CC[C@@H]2[C@@](C)(CO[C@@H]3O[C@H](CO)C(O)[C@H](O)C3O)[C@H](O)CC[C@@]2(C)[C@@H]1CC/C(C)=C/CO (stereo not given in full),outcome,CRL-7250,inactive
same,max response,HEK293,1.32%
COc1ccc(-c2c(-c3cc(C(=O)O)ccn3)ncn2C)cc1,max response,CRL-7250,4.8%
same,max response,HEK293,-1.7%
COc1ccc(C2COc3cc(O)ccc3C2)c(O)c1 (stereo not given),max response,CRL-7250,-2.17%
same,max response,HEK293,-0.71%
C=CC(=O)Nc1cc(Nc2nccc(-c3c[nH]c4ccccc34)n2)c(OC)cc1N(C)CCN(C)C,Potency,CRL-7250,18.4 µM (active)
same,Potency,HEK293,5.17 µM (active)
COc1ccc2[nH]c3c(-c4cccc5ccccc45)nccc3c2c1,Potency,CRL-7250,1.16 µM (active)
same,Potency,HEK293,1.3 µM (active)
COC(=O)C[C@H]1[C@]2(C)C3=C(C)[C@H](c4ccoc4)C[C@H]3O[C@@H]2[C@H](OC(C)=O)C2[C@](C)(C(=O)OC)C=CC(=O)[C@@]21C (stereo not given in full),max response,CRL-7250,0.289%
same,max response,HEK293,-6.04%
C[C@@H]([C@@H](O)c1ccc(O)cc1)N1CCC(O)(c2ccccc2)CC1,max response,CRL-7250,0.694%
same,max response,HEK293,-2%
